# From ChEMBL document CHEMBL4513135, “CO-ADD screening of IQOG CSIS (Spain) compounds”
# Measured potencies and affinities stand elsewhere.
# System: Escherichia coli
# Details: Concentration 32 ug.mL-1; ASSAY_TEST Inhibition of Bacterial Growth; detection method Absorption (OD600); MEDIA CAMHB; plate type 384well; NBS; CORNING #3640; time 18 hr
row,SMILES,Inhibition [%]
1,N#CC1=C(Cl)Oc2c(ccc3ccccc23)C1c1ccc([N+](=O)[O-])cc1 (centres undefined),-24.25
2,Nc1c2c(nc3nc4ccccc4nc13)CCCC2,-11.07
3,Nc1c2c(nc3c1C(c1ccc([N+](=O)[O-])cc1)c1ccc4ccccc4c1O3)CCCC2 (centres undefined),-12.22
4,Cc1ccc(C(O)SNNc2nc(C)nc3c2c(C)nn3-c2ccccc2)cc1 (centres undefined),5.46
5,COc1ccc2c(c1)cc(CNc1ccccc1)n2C,-6.35
6,COc1ccc(C2c3c(ccc4ccccc34)OC(=NBr)C2(Br)C#N)cc1 (centres undefined),-19.75
7,Cc1ccc2nc(Cl)c(/C=N/NCc3ccccc3)cc2c1,22.89
8,N#Cc1c(NC2CCC(Cc3ccccc3)CC2)nc(NC2CCN(Cc3ccccc3)CC2)c(C#N)c1-c1ccccc1 (centres undefined),-8.77
9,Cc1nc2c(cc1C#N)c(N)nn2C,0.08
10,C#CCNc1nc(NCCCCC2CCN(Cc3ccccc3)CC2)c(C#N)cc1C#N,-12.03
11,Cc1ccc(C(O)SNNc2ncnc3c2c(C)nn3-c2ccccc2)cc1 (centres undefined),11.97
12,Cc1[nH]nc2c1C(c1ccc(O)c(O)c1)C(C#N)=C(N)O2 (centres undefined),8.02
13,Cc1ccc(CNNC(N)=O)cc1.Cl,6.79
14,CCOC(=O)C1=C(C)OC(N)=C(C#N)C1c1cccs1 (centres undefined),-14.26
15,CCOC(=O)C1=C(C)OC(N)=C(C#N)C1c1ccc(F)cc1 (centres undefined),-10.2
16,Cl.OCCCC1CCNCC1,13.14
17,CN(C)c1nc2nc3c(c(N)c2c(-c2ccccc2)c1C#N)CCCC3,-1.51
18,CC(C)(C)OC(=O)Nc1ccc(Br)cn1,-0.9
19,CNN=C1N=C(SCc2ccccc2)SC1=O,4.4
20,COc1ccccc1C1C(C#N)=C(N)Oc2[nH]nc(C)c21 (centres undefined),14.43

row,SMILES,Inhibition [%]
1,CSC1=NC(=Cc2cn(C)c3ccccc23)C(=O)N1C,-1.24
2,CCOC(=O)/C(C#N)=C\c1ccc(Cl)cc1,11.69
3,Cn1c(CNNC(=O)c2ccco2)cc2ccccc21,21.64
4,O=C(O)n1ccc2ccccc21,9.43
5,Cc1ccc(C2c3c(nc4c(c3N)CCCC4)Oc3ccc4ccccc4c32)cc1 (centres undefined),-5.39
6,C#CCN(C)Cc1cc2cc(OCCC3CCN(Cc4ccccc4)CC3)ccc2n1C.Cl,-29.82
7,CCOC(=O)C1=C(C)OC(N)=C(C#N)C1c1cccnc1 (centres undefined),-11.43
8,O=C1SC(SCc2ccccc2)=NC1=Cc1cccc(OCc2ccccc2)c1,7.89
9,CCOC(=O)c1c(C)nc(/N=N/c2nc(C)c(C(=O)OCC)c(-c3ccccc3)c2C#N)c(C#N)c1-c1ccccc1,6.76
10,CC#CCN.Cl,20.2
11,COc1ccc(C2c3ccc4ccccc4c3Oc3nc4c(c(N)c32)CCCC4)c(OC)c1 (centres undefined),-4.44
12,COc1ccc2cc(C3C(C(C)=O)=C(C)Oc4nc5c(c(N)c43)CCC5)c(Cl)nc2c1 (centres undefined),4.4
13,COc1ccc2c(c1)cc(CN(C)Cc1cn(Cc3ccccc3)nn1)n2C,-32.11
14,COc1cc(C2c3ccc4ccccc4c3Oc3nc4c(c(N)c32)CCCC4)ccc1O.Cl (centres undefined),-1.18
15,O=C(NNCc1ccco1)c1cc2ccccc2[nH]1,-6.94
16,N#CC1=C(Cl)Oc2c(ccc3ccccc23)C1c1ccccc1 (centres undefined),-36.62
17,CC1Cc2c(Cl)nc3nc4c(c(N)c3c2NC1=O)CCCC4 (centres undefined),-7.98
18,Clc1ccc(-c2cn3ccccc3n2)cc1,15.37
19,O=C1NC(=O)C(=Cc2ccccc2)N1,11.12
